Results taken from PubChem BioAssay (NCI).
Several values for one entry are separate records, joined by “and”; a condition that tells them apart may be missing. Equal entries are not always repeated. Compounds without any hit were thinned out: in the full panel of roughly 83,000, 20% have a hit.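 Treatment: one concentration, 48 hours, 96-well format. Scoring: percent growth, with anything below 10 considered active.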 Activity calls are given as the source filed them.

Experiments:
Assay in all cases: NCI-60 one-dose screen, 48 h (100 = growth as untreated, 0 = no growth, -100 = all killed)
Details in all cases: 10 µM unless noted
T-47D breast = tested on: T-47D breast
BT-549 breast = tested on: BT-549 breast
MDA-MB-435 melanoma = tested on: MDA-MB-435 melanoma
SW-620 colon = tested on: SW-620 colon
MCF7 breast = tested on: MCF7 breast
HCT-116 colon = tested on: HCT-116 colon
KM12 colon = tested on: KM12 colon
HCC-2998 colon = tested on: HCC-2998 colon

SMILES	growth (T-47D breast)	growth (BT-549 breast)	growth (MDA-MB-435 melanoma)	growth (SW-620 colon)	growth (MCF7 breast)	growth (HCT-116 colon)	growth (KM12 colon)	growth (HCC-2998 colon)
CCN(CC)CCCC(CNc1ccnc2cc(Cl)ccc12)c1ccc(Cl)cc1 (centres undefined)	-41.1% (active) and 114% (inactive)	10.4% (inactive) and -11.4% (active)	-93.3% (active) and -61.5% (active)	6.45% (active) and -100% (active)	-31.8% (active) and 70.3% (inactive)	-15.1% (active) and -20.3% (active)	1.49% (active) and 33.3% (inactive)	
CC1(C)[C@@H](OC(=O)CCC(=O)O)CC[C@]2(C)[C@H]3C(=O)C=C4[C@@H]5C[C@@](C)(C(=O)O)CC[C@]5(C)CC[C@@]4(C)[C@]3(C)CC[C@@H]12	90.6% (inactive) and 2.63% (active)	99.7% (inactive) and -32.4% (active)	98.8% (inactive) and -47.7% (active)	109% (inactive) and -37.2% (active)	91.2% (inactive) and 6.18% (active)	95.4% (inactive) and -58.8% (active)	97% (inactive) and -73.1% (active)	103% (inactive) and -71.7% (active)
CCN(CC)CCCC(C)N(Cc1ccccc1)CC(O)c1ccc(Cl)cc1 (centres undefined)	94.5% (inactive) and 91.3% (inactive)	110% (inactive) and 102% (inactive)	116% (inactive) and 107% (inactive)	98.8% (inactive) and 113% (inactive)	105% (inactive) and 99.3% (inactive)	102% (inactive) and 100% (inactive)	103% (inactive) and 101% (inactive)	101% (inactive)
O=C1c2ccccc2C(=O)N1/N=C/c1ccc2c(c1)OCO2	99.9% (inactive)	97.2% (inactive)	114% (inactive)	107% (inactive)	91.3% (inactive)	95% (inactive)	113% (inactive)	
NC(=O)NO	107% (inactive) and 46.6% (inactive)	110% (inactive) and 41.5% (inactive)	98.5% (inactive) and 74.4% (inactive)	105% (inactive) and 78.4% (inactive)	96.9% (inactive) and 65.2% (inactive)	109% (inactive) and 67.6% (inactive)	100% (inactive) and 67.8% (inactive)	
O=[N+]([O-])c1ccc2nc3c4ccccc4c4ccccc4c3nc2c1	67.9% (inactive)	86.9% (inactive)	95% (inactive)	63.4% (inactive)	65% (inactive)	33.6% (inactive)	89.3% (inactive)	
OCCN1CCN(CCO)CC1	89.8% (inactive) and 86% (inactive) and 118% (inactive)	110% (inactive) and 89.5% (inactive) and 102% (inactive)	113% (inactive) and 99.8% (inactive) and 115% (inactive)	99.5% (inactive) and 103% (inactive)	95.5% (inactive) and 95.1% (inactive) and 107% (inactive)	104% (inactive) and 87.9% (inactive) and 98.8% (inactive)	108% (inactive) and 96.8% (inactive) and 109% (inactive)	102% (inactive) and 95.7% (inactive) and 107% (inactive)
Cc1n[nH]c(=O)n(/N=C\c2c[nH]c3ccccc23)c1=O	102% (inactive)	117% (inactive)	107% (inactive)	106% (inactive)	91.1% (inactive)	113% (inactive)	105% (inactive)	108% (inactive)
c1ccc(NCc2ccc3c(c2)OCO3)cc1	94.3% (inactive) and 110% (inactive)	99.4% (inactive) and 85.2% (inactive)	111% (inactive) and 98.2% (inactive)	102% (inactive) and 101% (inactive)	99.7% (inactive) and 102% (inactive)	103% (inactive) and 98.3% (inactive)	103% (inactive) and 102% (inactive)	102% (inactive) and 112% (inactive)
CCN(CC)CCNc1cc(-c2cccc(OC(F)(F)F)c2)nc2ccc(N3CCCC3)cc12	64.4% (inactive) and -11.2% (active) and 20.9% (inactive)	-70.7% (active) and 34.3% (inactive) and 62.7% (inactive)	-4.48% (active) and -55% (active) and -33.6% (active)		6.94% (active) and -27.3% (active) and -21.5% (active)	-88% (active) and -45.7% (active) and 4.4% (active)		23.8% (inactive) and -45.2% (active) and -4.48% (active)
OC(COc1cccc2ccccc12)CN1CCN(c2ccc(Cl)cc2)CC1 (centres undefined)	71.2% (inactive) and 96.1% (inactive)	85.4% (inactive) and 134% (inactive)	90.2% (inactive) and 94.6% (inactive)	71.7% (inactive) and 98.6% (inactive)	83.6% (inactive) and 89.7% (inactive)	60.2% (inactive) and 83.4% (inactive)	90% (inactive) and 113% (inactive)	
O=C(O)CN(CCN(CC(=O)O)CC(=O)O)CCN(CC(=O)O)CC(=O)O	9.23% (active) and 101% (inactive)	-10.9% (active) and 92.1% (inactive)	17.1% (inactive) and 101% (inactive)	10.5% (inactive) and 109% (inactive)	18% (inactive) and 85.5% (inactive) and 101% (inactive)	3.66% (active) and 91.9% (inactive) and 100% (inactive)	15.9% (inactive) and 112% (inactive) and 108% (inactive)	15.8% (inactive) and 105% (inactive) and 110% (inactive)
CC(C)CNC(=O)c1ccccc1C(=O)NC1(C(=O)NCC(C)C)CCCC1	106% (inactive) and 95.5% (inactive)	122% (inactive) and 115% (inactive)	101% (inactive) and 105% (inactive)	102% (inactive) and 106% (inactive)	103% (inactive) and 106% (inactive)	106% (inactive) and 104% (inactive)	112% (inactive) and 104% (inactive)	
O=C(CCl)c1ccc2c(c1)Nc1ccccc1S2	71.2% (inactive) and -3.6% (active)	74% (inactive) and 76.1% (inactive)	100% (inactive) and 88.9% (inactive)	92.2% (inactive) and 79.1% (inactive)	85.5% (inactive) and -32.4% (active)	69.1% (inactive) and 64.3% (inactive)	104% (inactive) and 102% (inactive)	83.3% (inactive)
CC(O)(CC(=O)CC(=O)c1ccccc1)c1ccccc1 (centres undefined)	108% (inactive) and 109% (inactive)	93.4% (inactive) and 95.8% (inactive)	97.8% (inactive)	99.9% (inactive) and 107% (inactive)	108% (inactive) and 123% (inactive)	92.3% (inactive) and 92.6% (inactive)	103% (inactive) and 104% (inactive)	
O=C(N/N=C/c1cccc2ccccc12)C1CC1	98.9% (inactive) and 109% (inactive)	101% (inactive)	117% (inactive) and 97.8% (inactive)	110% (inactive) and 102% (inactive)	80.3% (inactive) and 87.5% (inactive)	106% (inactive) and 102% (inactive)	108% (inactive) and 104% (inactive)	104% (inactive) and 101% (inactive)
CC(=O)Nc1ccc2cc3ccc(NC(C)=O)cc3nc2c1	81.6% (inactive) and 69.9% (inactive)	106% (inactive) and 92.9% (inactive)	83.6% (inactive) and 92.6% (inactive)	90% (inactive) and 91.3% (inactive)	68.3% (inactive) and 85.1% (inactive)	92.3% (inactive) and 81.3% (inactive)	79.6% (inactive) and 89.5% (inactive)	77.1% (inactive)
O=[N+]([O-])c1ccc(-n2[nH]nnc2=S)cc1	103% (inactive)	104% (inactive)	106% (inactive)	103% (inactive)	95% (inactive)	101% (inactive)	108% (inactive)	
Oc1ccccc1C=NCC1CCC(CN=Cc2ccccc2O)CC1 (centres undefined)	96.9% (inactive)	113% (inactive)	104% (inactive)	47.4% (inactive)	66% (inactive)	52.8% (inactive)	107% (inactive)	
Fc1ccccc1Nc1n[nH]c(=S)s1	103% (inactive)	112% (inactive)	117% (inactive)	105% (inactive)	105% (inactive)	98% (inactive)	104% (inactive)	110% (inactive)
